Hit rate of the full screen: of about 310,000 compounds, about 2,200 (0.71%) showed an effect of 50% or more. The effect is printed as a negative number. This is one part of a sample in which strong results are shown more often than they occur.
Target: human ether-à-go-go-related gene (hERG) potassium channel (human, UniProt Q12809)
Experiment: primary screen, population patch clamp on CHO cells stably expressing hERG; higher = less effect of the substance

Chain of human ether-à-go-go-related gene (hERG) potassium channel (Q12809 whole entry, looked up): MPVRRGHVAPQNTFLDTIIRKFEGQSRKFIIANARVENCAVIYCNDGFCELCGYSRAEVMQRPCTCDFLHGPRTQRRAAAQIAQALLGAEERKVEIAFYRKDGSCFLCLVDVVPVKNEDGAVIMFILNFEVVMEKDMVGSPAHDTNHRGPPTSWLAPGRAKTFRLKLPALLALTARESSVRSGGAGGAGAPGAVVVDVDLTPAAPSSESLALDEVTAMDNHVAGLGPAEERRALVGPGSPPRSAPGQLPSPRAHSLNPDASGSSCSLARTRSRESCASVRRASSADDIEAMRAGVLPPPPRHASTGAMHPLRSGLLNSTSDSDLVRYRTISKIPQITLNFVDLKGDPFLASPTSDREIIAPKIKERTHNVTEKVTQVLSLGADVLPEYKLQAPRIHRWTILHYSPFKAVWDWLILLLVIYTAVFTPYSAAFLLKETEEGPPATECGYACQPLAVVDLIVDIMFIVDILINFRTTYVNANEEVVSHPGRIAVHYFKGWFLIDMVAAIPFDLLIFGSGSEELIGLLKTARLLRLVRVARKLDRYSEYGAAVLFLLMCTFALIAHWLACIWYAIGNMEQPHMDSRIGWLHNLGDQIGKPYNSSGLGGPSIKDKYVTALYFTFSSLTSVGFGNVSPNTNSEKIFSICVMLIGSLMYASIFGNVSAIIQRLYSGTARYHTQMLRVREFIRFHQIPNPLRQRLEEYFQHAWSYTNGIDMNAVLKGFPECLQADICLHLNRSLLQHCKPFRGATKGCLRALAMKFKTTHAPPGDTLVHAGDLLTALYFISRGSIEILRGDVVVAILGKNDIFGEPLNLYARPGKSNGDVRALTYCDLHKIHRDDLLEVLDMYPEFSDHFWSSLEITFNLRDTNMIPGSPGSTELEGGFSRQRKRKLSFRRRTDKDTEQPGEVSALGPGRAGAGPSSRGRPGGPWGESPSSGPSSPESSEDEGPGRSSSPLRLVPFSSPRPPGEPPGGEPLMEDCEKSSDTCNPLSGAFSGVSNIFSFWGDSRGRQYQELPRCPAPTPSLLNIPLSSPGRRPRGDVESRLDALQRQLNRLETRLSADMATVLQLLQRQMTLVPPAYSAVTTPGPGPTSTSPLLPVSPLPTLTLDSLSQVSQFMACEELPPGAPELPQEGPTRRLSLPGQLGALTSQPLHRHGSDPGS

Compound	hERG current change (%, negative = inhibition) at 1uM
O=C(NCCN1CCOCC1)/C(=C/c1ccccc1)NC(=O)c1ccccc1	3.35%
COc1ccccc1Nc1nc(N)nc(CN2CCN(c3ccccc3)CC2)n1	-3.16%
Cn1c(CN2CCCCC2)nc2cc(NS(=O)(=O)c3ccc(Cl)cc3)ccc21	-9.75%
Cc1cccn2c(=O)c3cc(C(=O)NCCCn4ccnc4)n(C)c3nc12	2.55%
COc1ccc(CCNC(=O)CNS(=O)(=O)c2ccc(Br)s2)cc1OC	1.45%
Cc1oc(-c2ccc(Cl)cc2)nc1CN1CCCC(C(=O)NCc2cccnc2)C1 (stereo not drawn)	-43.6%
COc1ccc(-c2[nH]ncc2CN2CCC(OCc3ccccc3)CC2)c(F)c1	-64.5%
CCN(CC)CCCn1c(SCC(=O)Nc2cccc(F)c2)nnc1-c1ccoc1C	-63%
Cc1cccc(NC(=S)Nn2cnnc2)c1C	10.9%
Cc1cc(Cl)cc(Br)c1OCCCCn1cncn1	-0.515%
COc1ccc(C(=O)C2CCCN(C/C=C/c3ccccc3OC)C2)c(OC)c1 (stereo not drawn)	-78.6%
Cc1cc2nc(-c3ccc(=O)[nH]c3)n(C)c2cc1C	11%
CSc1cccc(CN2CCC(CO)(Cc3cccc(C(F)(F)F)c3)CC2)c1	-35.9%
CC(C)(C)NC(=O)Cn1c(SCC(=O)Nc2nccs2)nc2ccccc21	10.4%
CCN1C(=O)/C(=C/c2ccc(N(CC)CC)cc2OC)C(=O)NC1=S	5.05%
CCOC(=O)C1CCCN(Cc2nc(N)nc(Nc3ccccc3OC)n2)C1 (stereo not drawn)	-53.2%
O=C(N/N=C(/c1ccccc1)c1ccncc1)c1ccc2c(c1)OCO2	2.11%
Cl.O=C(CN1C2=NCCCN2c2ccccc21)c1ccc(Cl)cc1Cl	-82.1%
CCOC(=O)c1sc2nc(C)nc(NCc3ccc(F)cc3)c2c1C	17.8%
COc1cc(NC(=O)CCS(=O)(=O)c2ccc3nc(C)sc3c2)cc(OC)c1OC	15.8%
CCn1cc(CN2CCC(C(=O)Nc3cccc(-c4cccc(F)c4)c3)CC2)cn1	-29.2%
O=C(CN1CCN(S(=O)(=O)c2ccc(Br)cc2)CC1)N/N=C/c1ccncc1	-51.8%
CCN(CC(=O)Nc1ccc(NC(C)=O)cc1)C(=O)c1sc2nc3n(c(=O)c2c1C)CCC3	10.2%
O=C(COC(=O)Cc1c(F)cccc1Cl)NCCC1=CCCCC1	7.46%
Cn1cc([N+](=O)[O-])c(C(=O)NC2CCCCCC2)n1	15.5%
O=C(NC1CC2CCCC(C1)N2Cc1ccccc1)c1cccc(F)c1 (stereo not drawn)	-29.8%
COc1cccc(C(=O)NCCCNC(=O)c2cccc(OC)c2)c1	12.4%

Compound	hERG current change (%, negative = inhibition) at 1uM
COCC(C)N1CCC(n2nccc2NC(=O)c2ccccc2Cl)CC1 (stereo not drawn)	-1.49%
CC(C)(C)C(=O)NC1CCN(S(=O)(=O)c2ccccc2F)CC1	7.45%
CCCCNC(=O)C1CCN(C/C(C)=C/c2ccccc2)CC1.O=C(O)C(=O)O	-33.9%
O=c1[nH]c(CN2CCN(S(=O)(=O)/C=C/c3ccccc3)CC2)nc2cc(Cl)ccc12	-21.4%
CCOC(=O)CSc1nc2ccccc2c(=O)n1CC	-1.18%
C/C=C(\C)CN1CCC(Oc2cc(C(=O)NC3CC3)ccc2OC)CC1	-59.9%
NC(=O)CN1CCN(Cc2ccc3c(c2)OCO3)CC1	22.5%
COC(=O)C(NC(C)=O)(Nc1ccc(C)cn1)C(F)(F)F (stereo not drawn)	21.1%
Cc1nc(N2CCN(C(=O)COc3ccccc3)CC2)c2c(C)c(C)sc2n1.Cl	-29.3%
Cc1c(C(=O)N2CCN(C(=O)c3ccco3)CC2)sc2nc(-c3ccc(F)cc3)cn12	-56.7%
CC(C)OC(=O)CSc1nc2c(cc1C#N)CCCCC2	10.2%
O=C(O)COc1ccc(C(NC(=O)c2c(F)cccc2F)NC(=O)c2c(F)cccc2F)cc1	16.9%
O=C(OCc1nnc(-c2ccc([N+](=O)[O-])cc2)o1)C1CC(=O)N(CCc2ccccc2)C1 (stereo not drawn)	-17.8%
O=C(Nc1ccc(C(=O)O)cc1)/C(=C\c1ccc2c(c1)OCO2)NC(=O)c1ccco1	19.4%
CCCCn1c(=NC(=O)c2ccco2)c(C(=O)OCC)cc2c(=O)n3ccccc3nc21	-44.1%
Cc1nc2cc(NC(=O)NCc3ccccc3)ccc2o1	16.2%
c1ccc(-c2nc3nonc3c3nc4ccccc4n23)cc1	-1.03%
Oc1c(Br)cc(Br)cc1C=Nc1ccc2c(c1)OCCO2	12.2%
c1nc(Nc2ccc(N3CCOCC3)cc2)c2ccsc2n1	8.37%
Cc1ccc(-n2ccnc(SCC(=O)NC3CCCCC3)c2=O)cc1F	14.5%
CC(COc1ccccc1)N1CCC(CO)(Cc2ccccc2)CC1 (stereo not drawn)	-13.3%
COc1ccc(-c2cc(C(=O)N3CCN(C(=O)c4ccco4)CC3)[nH]n2)cc1	-12.7%
CC1(C)CC(NC(=O)C2CCN(S(=O)(=O)c3ccc(F)cc3)CC2)CC(C)(C)N1	16.9%
COc1cccc(CC2(CO)CCCN(Cc3ccc(-c4ccco4)cc3)C2)c1 (stereo not drawn)	9.67%
OCCC1CN(Cc2ccc3nsnc3c2)CCN1CCc1ccccc1 (stereo not drawn)	-73.7%
COc1ccc(N2CCN(c3nc(=S)n(-c4ccccc4)c(C)c3C(C)=O)CC2)cc1	10.2%
CCCN1CCC(=O)N([C@H](CSc2ccc(Br)cc2)c2ccccc2)CC1	-17.5%

— article PMC4336329 (PLoS ONE, 2015)
